Source: PubChem
Shown are actives, neighbours in structure and some others; about 12% of the full set was active somewhere.
G9a block: G9a (human) methyltransferase inhibition; G9a H3K9 monomethylation, AlphaScreen, 2 h; Potency, µM (highest dose often 102 µM), inactives show top-dose activity, negative = inhibition, actives largely listed as inhibitors; 350,000 tested, 8.8% active; AID 504332; also: % is scaled to controls: 0 for no effect and ±100 for the full control effect; nearly all actives have a fitted effect of over 75% in size
Target sequence (Q96KQ7 913-1193 limits assumed): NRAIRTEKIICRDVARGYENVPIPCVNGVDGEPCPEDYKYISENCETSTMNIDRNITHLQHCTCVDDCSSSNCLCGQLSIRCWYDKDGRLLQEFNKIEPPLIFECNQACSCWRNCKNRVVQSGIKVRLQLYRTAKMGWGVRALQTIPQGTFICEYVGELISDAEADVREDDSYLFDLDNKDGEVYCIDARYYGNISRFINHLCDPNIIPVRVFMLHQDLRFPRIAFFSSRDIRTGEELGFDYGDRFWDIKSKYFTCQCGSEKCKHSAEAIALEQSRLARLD
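Using a bead-based AlphaScreen, monomethylated H3K9 product from 2 h room-temperature reactions (G9a 20 nM, peptide 500 nM, SAM 20 uM) was detected with 0.5 ug/mL rabbit anti-H3K9me1 antibody.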
BAZ2B block: inhibitors of human BAZ2B bromodomain; Q9UIF8; AlphaScreen BAZ2B-H3K14Ac peptide displacement; Potency, µM (highest dose often 114 µM), for the others: at the highest dose activity change, negative = inhibition, actives largely listed as inhibitors; 360,000 tested, 4.4% active; also: % is scaled to controls: 0 for no effect and ±100 for the full control effect; nearly all actives have a fitted effect of over 60% in size
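BAZ2B (50 nM) with biotin-H3(5-23)K14Ac peptide (50 nM) in PBS pH 7.4, 0.01% Tween-20, preformed 30 min, then compound 30 min at room temperature; top concentration 110uM. AlphaScreen streptavidin donor/nickel chelate acceptor beads (10 ug/mL final), 20 min dark, signal read.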
Sfp inh: blocks B. subtilis Sfp PPTase activity | Biochemical Sfp PPTase activity, qHTS | Potency, µM, for the others: largest response in the series, negative = inhibition, most hits filed as inhibitors | 310,000 tested, 3.5% active | AID 1490;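 also: the enzyme is Sfp with the accession as filed and its product quenches rhodamine fluorescence; 0% = enzyme reaction without inhibitor and -100% = no enzyme wells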
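Buffer: 50 mM Hepes-Na pH 7.6, 10 mM MgCl2, 0.01% Nonidet P-40, 0.01% BSA. Enzyme 15 nM, pre-exposed to compound 15 min; substrates then added and fluorescence change tracked over 30 min.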
HP1b binding inh: HP1-beta chromodomain-methylated histone interaction inhibition; P83916; AlphaScreen HP1-beta / biotin-H3K9me3 peptide binding; Potency, µM (highest dose often 114 µM), for the others: top-dose activity change, negative = inhibition, hits mostly inhibitors; 390,000 tested, 0.56% active; also: nearly all actives have a fitted effect of over 70% in size
Target sequence (P83916 whole entry, looked up): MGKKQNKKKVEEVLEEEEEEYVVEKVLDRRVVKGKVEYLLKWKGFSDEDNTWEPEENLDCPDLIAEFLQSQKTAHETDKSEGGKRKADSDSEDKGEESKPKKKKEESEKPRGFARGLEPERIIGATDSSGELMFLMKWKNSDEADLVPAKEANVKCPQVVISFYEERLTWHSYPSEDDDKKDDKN
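Compound inhibition of the preformed complex between 50 nM HP1-beta and 50 nM biotinylated H3K9me3 peptide was read by AlphaScreen. Buffer was PBS pH 7.4 with 0.01% Tween-20. Incubations ran 30 min at room temperature, with 10 ug/mL donor/acceptor beads.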
JMJD2A Tudor inh: inhibitors of human JMJD2A Tudor domain; O75164; AlphaScreen JMJD2A-Tudor / H3K4me3 peptide binding; Potency, µM (titrated, usually from 114 µM), for inactives: at the top dose activity change, negative = inhibition, hits mostly inhibitors; 390,000 tested, 4.4% active; also: % is scaled to controls: 0 for no effect and ±100 for the full control effect; nearly all actives have a fitted effect of over 50% in size
L3MBTL1 inh: L3MBTL1 (human) inhibition; AlphaScreen L3MBTL1–H3K9me1 peptide binding; Potency, µM (series often up to 57.1 µM), without a hit: top-dose activity, negative = inhibition, most hits filed as inhibitors; 230,000 tested, 0.66% active; AID 485360; also: % is scaled to controls: 0 for no effect and ±100 for the full control effect; nearly all actives have a fitted effect of over 60% in size
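First, the protein-peptide complex forms for 30 min at room temperature (L3MBTL1 50 nM, biotinylated H3K9me1 peptide 75 nM). Next, compounds are pin-transferred and incubated 30 min. Finally, AlphaScreen beads are added and read after 30 min.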
The depositor's hits bear a star; ? = inconclusive; · = not tested or not shown; [ ] = remark or other dose. Calls follow the shape of the dose curve; as a rule, active = well fitted curve in the direction sought with a large enough effect; inconclusive = small, poorly fitted or top-dose-only effect, or another doubt; inactive = no such curve, though single readings can be large; an effect the other way counts as inactive or inconclusive. Potency is read from the fitted curve at half-maximal effect.

SMILES | G9a block | BAZ2B block | Sfp inh | HP1b binding inh | JMJD2A Tudor inh | L3MBTL1 inh
CCCOc1ccc(C(=O)CCC(=O)Nc2ccc(N3CCN(C)CC3)cc2)cc1 | ? | 50.1µM* | · | -20.5% | 56.2µM* | ?
COC(=O)c1cc(=O)n(Cc2ccc3c(c2)OCO3)c(=Nc2ccccc2)s1 | ? | ? | -17.0% | -16.8% | ? | -4.1%
Cc1cc(-c2ccc(C(C)C)c(S(=O)(=O)NCc3ccco3)c2)on1 | 79.4µM* | 50.1µM* | -4.1% | 22.7% | -34.5% | ·
Oc1ccc(Cl)cc1C1=NNC(c2cccs2)C1 (stereo not given) | 50.1µM* | -37.9% | -19.5% | -11.2% | -33.1%[11.4 µM] | -22.5%
N#Cc1c(NC(=O)C2CC(c3ccccc3O)=NO2)sc2c1CCC2 (stereo not given) | 8.91µM* | -6.0% | 25.1µM* | -18.9% | -17.9% | 11.2%
CCc1noc(C)c1C(=O)Nc1cccc(S(=O)(=O)N2CCCCCC2)c1 | 8.91µM* | 5.3% | · | 21.5% | -8.8% | -8.2%
COc1cc(NC(=S)N2CCCCC2C)cc(OC)c1OC (stereo not given) | -49.4% | -19.4% | 44.7µM* | 39.8% | -4.2% | ?
O=C(N/N=C/c1ccoc1)c1cc(O)cc(O)c1 | · | 20µM* | 1.0% | 44.7µM* | 25.1µM* | ·
CC(C)Oc1ccc(-c2cc(C(=O)NCCN3CCOCC3)c3ccccc3n2)cc1 | -8.1%[0.501 µM] | ? | 79.4µM* | 27.2% | 13.0% | 5.7%
Cc1cc(C)cc(NC(=O)C(=O)NCC(c2ccc3c(c2)OCO3)N2CCOCC2)c1 (stereo not given) | -21.2%[59 µM] | -0.4% | · | 17.1%[57 µM] | -6.8% | ·
Cc1ccc(CCNS(=O)(=O)c2ccc(C)cc2)cc1 | 3.7% | 3.0% | 2.8% | 51.4% | 31.6% | 12.4%
CC(C)(C)n1cnc2cc(NS(=O)(=O)c3ccccc3)ccc21 | -39.3%[12.7 µM] | 7.6% | 2.5% | 36.7% | -16.1% | -0.8%
O=C(O)c1cc(Nc2cc(Cl)c3nonc3c2[N+](=O)[O-])ccc1O | 35.5µM* | ? | 44.7µM* | 8.5% | -31.5% | ·
CCNC(=O)C1CC(=O)N(Cc2ccc3c(c2)OCO3)C(=Nc2ccc(F)cc2)S1 (stereo not given) | 12.0%[59 µM] | 6.1% | 23.8% | 12.8% | -13.4% | 9.3%
CCOc1ccccc1NC(=O)Nc1cc(C(=O)NCc2ccc(C)cc2)ccc1N1CCCC1 | 24.6%[59 µM] | 0.4% | · | 33.7% | -1.7% | ·
CC1CCc2sc(NC(=S)NC(=O)c3ccccc3)c(C#N)c2C1 (stereo not given) | 35.5µM* | ? | ? | -11.1% | -18.5% | -4.2%
O=C(NCC1CCCO1)c1cc(S(=O)(=O)N2CCCCC2)ccc1Cl (stereo not given) | 8.0%[12.7 µM] | 56.2µM* | · | 35.5% | -8.4% | 1.4%
Cc1ccc(S(=O)(=O)N(C(=O)c2ccncc2)c2ccc(OC(=O)c3ccncc3)c3ccccc23)c(C)c1 | 1.58µM* | ? | 44.7µM* | ? | ? | ·
COc1ccc(Nc2nc(N)nc(CN(C)C3CCCCC3)n2)cc1 | 3.6% | 31.6µM* | 1.8% | 13.3% | 44.7µM* | ?
COc1ccc(Nc2ccc(S(=O)(=O)N3CCCCCC3)cc2[N+](=O)[O-])cc1 | 11.2µM* | 10µM* | -0.5% | 25.1µM* | 6.31µM* | ?
Cc1cccc(C)c1OCCn1c(CCNC(=O)C2CCCCC2)nc2ccccc21 | 5.5%[59 µM] | -30.4% | · | 30.4% | -17.1% | ·
Cc1cccc(C)c1OCCCN1CCOCC1 | 35.5µM* | -22.5% | -8.8% | -0.8% | -14.9% | ·
COc1cccc(S(=O)(=O)Nc2ccc3sc(C)nc3c2)c1 | 22.4µM* | -8.2% | ? | 25.9% | 79.4µM* | ·
CCOC(=O)c1cnc2ccc(Cl)cc2c1Nc1ccc(S(=O)(=O)Nc2ncccn2)cc1 | -4.7% | -20.2% | 10.7% | 26.4% | -6.0% | 8.4%
COc1ccc(-c2cc(C(=O)NNC(=O)c3csc(N4CCOCC4)n3)c3ccccc3n2)cc1OC | 20.4% | 3.1% | · | 44.0% | -3.3% | 9.4%
SMILES | G9a block | BAZ2B block | Sfp inh | HP1b binding inh | JMJD2A Tudor inh | L3MBTL1 inh
COc1ccc2c(c1)c1c(c(=O)n(-c3ccc(OC)c(OC)c3)c(=O)n1CC(=O)N1CCCC1)n2C | -31.5%[59 µM] | -17.9% | · | 9.1% | -9.3% | ·
O=C(Nc1nc(-c2ccc(Br)cc2)ns1)c1ccc(F)cc1 | 5.3%[59 µM] | -0.3% | · | 42.0% | -10.3% | ·
COc1ccccc1N1CCN(c2ncnc3c2cnn3-c2cc(Cl)ccc2C)CC1 | -25.9%[59 µM] | -16.6% | · | 15.0% | -17.4% | ·
Cc1cccc(C)c1C(OCCN(C)C)C1CCCCC1 (stereo not given) | 10µM* | ? | -4.9% | ? | 14.1µM* | -10.8%
S=c1nc[nH]c2c1cnn2-c1ccccc1 | · | -2.3% | 17.8µM* | 40.2% | -9.6% | 16.7%
Cc1cccc(Oc2coc3cc(OCC(=O)NC4CCCCC4)ccc3c2=O)c1 | -3.3%[59 µM] | -0.5% | · | 17.1% | -13.1% | ·
S=C(Nc1ccccc1)Nc1nc2ccccc2n1CCOc1ccc(Cl)cc1 | -9.7%[59 µM] | 7.08µM* | ? | ? | ? | 11.2µM*
CCOC(=O)c1[nH]c(=O)[nH]c1COC(=O)c1cc2ccccc2o1 | 7.94µM* | -38.4% | 19.4% | ? | ? | 2.3%
CC(=O)Nc1ccc(-c2csc(NC(=O)c3ccc(C)o3)n2)cc1 | 44.7µM* | -34.1% | -3.1% | 16.8% | -13.3% | ·
COc1cc(N)ccc1NC(=O)c1cccs1 | 8.91µM* | 5.9% | -15.0% | 30.9% | -33.3% | -24.6%[11.4 µM]
Cc1ccc(-n2nnnc2SCc2nc3sc(C)c(C)c3c(=O)[nH]2)cc1 | -7.4%[59 µM] | -6.9% | -3.6% | 22.1% | -2.7% | 2.5%
COc1cccc(NC(=O)C(Cc2ccccc2)n2cccc2)c1 (stereo not given) | -25.2% | ? | 18.6% | 10.5% | -12.0% | ·
CC(C)c1ccc(NC(=O)c2cc(S(=O)(=O)NCc3ccccc3Cl)ccc2F)cc1 | -2.9%[59 µM] | 3.1% | · | 12.7% | -26.6% | ·
NS(=O)(=O)c1ccc(NC(=S)NC2CCCCCC2)cc1 | ? | -1.7% | 25.1µM* | -21.1% | -29.1% | -4.9%
Cc1ccc2c(c1)N(CC(=O)Nc1ccccc1C(F)(F)F)C(=O)c1cccnc1O2 | -7.7%[59 µM] | 3.7% | · | 10.6% | -4.3% | ·
Cn1c(=O)c2nc3ccc(NC(=O)C(F)(F)F)cc3nc2n(C)c1=O | 5.1%[59 µM] | -1.0% | · | 37.2% | 3.1% | ·
O=[N+]([O-])c1ccc(O)c(/C=N/n2cnc3ccccc32)c1 | 11.3%[59 µM] | -1.1% | 6.6% | -2.9% | -21.1% | 7.7%
